This note sets out measurements from PubChem BioAssay (EPA / NIEHS).

As usually defined, the AC50 is the midpoint of the concentration-response curve, whichever way the signal moves.

The source made the active and inactive calls. The calls were made as follows: active = hit-call score of the fitted dose curve at least 0.9, where 1 is the maximum; inactive = score below 0.9.

Common to all, as to conditions: mRNA level, 48 h; actives raise or lower the signal
Read-out in assay [1]: Bcl-2 (BAD) gene, BAD (gene 572)
The assay can be described thus: LTEA_HepaRG_BAD: Life Technologies and Expression Analysis (LTEA) Assay for Bcl-2 (BAD) gene using HepaRG (AID 2283469). In short, it runs like this: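 HepaRG, 48 h exposure, 8-pt half-log curve from 100 uM in 0.5% DMSO, duplicates. Readout: TaqMan qRT-PCR for BAD mRNA, housekeeping-normalised (ACTB/GAPDH/POLR2A); gain or loss fitted against DMSO baseline.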

Read-out in assay [2]: Bcl-2 (BAX) gene, BAX (gene 581)
As to the kind of experiment: LTEA_HepaRG_BAX: Life Technologies and Expression Analysis (LTEA) Assay for Bcl-2 (BAX) gene using HepaRG (AID 2283470). Summed up: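 qRT-PCR read-out of BAX mRNA, normalized to three housekeeping genes, after 48 h chemical exposure of human HepaRG cells in serum-free induction medium; eight-point half-log series, top 100 uM, 0.5% DMSO vehicle; bidirectional fit versus DMSO.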

Read-out in assay [3]: adenosine kinase (ADK) gene, ADK (gene 132)
The assay can be described thus: LTEA_HepaRG_ADK: Life Technologies and Expression Analysis (LTEA) Assay for adenosine kinase (ADK) gene using HepaRG (AID 2283471). Summed up:
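ADK expression quantified by qRT-PCR, normalised to three housekeeping genes, after 48 h exposure of HepaRG cells to eight concentrations (top 100 uM, half-log steps, duplicate, 0.5% DMSO). Up- or down-regulation fitted relative to vehicle.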

Read-out in assay [4]: Alpha-fetoprotein (AFP) gene, AFP (gene 174)
The assay can be described thus: LTEA_HepaRG_AFP: Life Technologies and Expression Analysis (LTEA) Assay for Alpha-fetoprotein (AFP) gene using HepaRG (AID 2283472). Summed up:
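qRT-PCR (Fluidigm TaqMan) readout of AFP transcript, normalized to three housekeeping genes, fitted bidirectionally against 0.5% DMSO baseline. HepaRG cells received chemicals for 48 h in serum-free induction medium, top concentration 100 uM, half-log steps.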

Read-out in assay [5]: BCL2L11 (gene 10018)
As to the kind of experiment: LTEA_HepaRG_BCL2L11: Life Technologies and Expression Analysis (LTEA) Assay for Bcl-2 (BCL2L11) gene using HepaRG (AID 2283473). In short, it runs like this: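 BCL2L11 transcript levels are measured by Fluidigm qRT-PCR, normalized to three housekeeping genes. HepaRG cultures were plated 48 h, then treated 48 h with test chemical (top 100 uM, half-log, 0.5% DMSO vehicle); curves were fitted bidirectionally against DMSO.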

Read-out in assay [6]: Apolipoprotein A-V (APOA5) gene, APOA5 (gene 116519)
The assay can be described thus: LTEA_HepaRG_APOA5: Life Technologies and Expression Analysis (LTEA) Assay for Apolipoprotein A-V (APOA5) gene using HepaRG (AID 2283474). Summed up: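 APOA5 transcript levels were quantified by qRT-PCR, normalized to three housekeeping genes, after 48 h chemical treatment of HepaRG cells (8 points, 100 uM maximum, half-log steps, 0.5% DMSO). Curves fitted in both directions against vehicle.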

Read-out in assay [7]: Apoptosis regulator Bcl-2 (Homo sapiens) (UniProt P10415)
As to the kind of experiment: LTEA_HepaRG_BCL2: Life Technologies and Expression Analysis (LTEA) Assay for Bcl-2 gene using HepaRG (AID 2283475). Summed up:
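qRT-PCR read-out (Fluidigm TaqMan) of BCL2 transcript, normalised to three housekeeping genes, after 48 h chemical exposure of HepaRG cells; 8-point half-log series, top 100 uM, 0.5% DMSO vehicle. Gain or loss of signal fitted relative to DMSO baseline.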

Read-out in assay [8]: Bcl-2 (BID) gene, BID (gene 637)
As to the kind of experiment: LTEA_HepaRG_BID: Life Technologies and Expression Analysis (LTEA) Assay for Bcl-2 (BID) gene using HepaRG (AID 2283476). Summed up: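 HepaRG, 48 h exposure, 8-pt half-log series, top 100 uM, 0.5% DMSO vehicle, duplicates. Readout: BID mRNA by TaqMan qRT-PCR; housekeeping-normalized; bidirectional curve fit vs DMSO baseline.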

Read-out in assay [9]: Caspase-3 (Homo sapiens) (UniProt P42574)
The assay can be described thus: LTEA_HepaRG_CASP3: Life Technologies and Expression Analysis (LTEA) Assay for cysteine-aspartic acid protease (CASP3) using HepaRG (AID 2283477). In short, it runs like this: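 Expression of CASP3 was quantified by TaqMan qRT-PCR against three housekeeping genes (ACTB, GAPDH, POLR2A), bidirectionally versus 0.5% DMSO. HepaRG cultures received compounds in duplicate, top 100 uM with half-log steps, for 48 h in serum-free induction medium.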

Read-out in assay [10]: Cytochrome P450 (CYP24A1), CYP24A1 (gene 1591)
As to the kind of experiment: LTEA_HepaRG_CYP24A1: Life Technologies and Expression Analysis (LTEA) Assay for Cytochrome P450 (CYP24A1) using HepaRG (AID 2283478). In short, it runs like this:
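mRNA of CYP24A1 quantified by TaqMan qRT-PCR (ACTB/GAPDH/POLR2A normalization) after 48 h chemical exposure of HepaRG cells, top concentration 100 uM, half-log steps, 0.5% DMSO vehicle, duplicates. Curves fitted bidirectionally against DMSO baseline.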

Read-out in assay [11]: Cytochrome P450 (CYP1A2), CYP1A2 (gene 1544)
As to the kind of experiment: LTEA_HepaRG_CYP1A2: Life Technologies and Expression Analysis (LTEA) Assay for Cytochrome P450 (CYP1A2) using HepaRG (AID 2283479). In short, it runs like this: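 CYP1A2 transcript measured by TaqMan qRT-PCR against three housekeeping genes after 48-hour chemical exposure of HepaRG cells. Eight-point half-log series topping at 100 uM in 0.5% DMSO, duplicates; gain or loss fitted relative to vehicle.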

Read-out in assay [12]: cysteine-aspartic acid protease (CASP8), CASP8 (gene 841)
As to the kind of experiment: LTEA_HepaRG_CASP8: Life Technologies and Expression Analysis (LTEA) Assay for cysteine-aspartic acid protease (CASP8) using HepaRG (AID 2283480). In short, it runs like this:
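qRT-PCR readout of CASP8 mRNA, normalized to three housekeeping genes, after 48 h chemical exposure of HepaRG cells; 8-point half-log series, top 100 uM, 0.5% DMSO vehicle. Bidirectional curve fitting against DMSO baseline.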

Read-out in assay [13]: Cytochrome P450 (CYP2B6), CYP2B6 (gene 1555)
The assay can be described thus: LTEA_HepaRG_CYP2B6: Life Technologies and Expression Analysis (LTEA) Assay for Cytochrome P450 (CYP2B6) using HepaRG (AID 2283481). Summed up: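 CYP2B6 transcript level quantified by qRT-PCR against three housekeeping genes, fitted bidirectionally relative to DMSO. HepaRG cultures received chemicals for 48 h, 8-point half-log series from 100 uM in 0.5% DMSO, duplicate wells, serum-free induction medium.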

Read-out in assay [14]: Cytochrome P450 2C19 (Homo sapiens) (UniProt P33261)
The assay can be described thus: LTEA_HepaRG_CYP2C19: Life Technologies and Expression Analysis (LTEA) Assay for CYP2C19 using HepaRG (AID 2283482). In short, it runs like this: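 CYP2C19 transcript levels by qRT-PCR, normalized to three housekeeping genes, in HepaRG cells after 48 h chemical exposure. Eight-point half-log series topping at 100 uM, 0.5% DMSO vehicle. Increases and decreases both fitted against DMSO.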

Read-out in assay [15]: CYP2C8 (gene 1558)
The assay can be described thus: LTEA_HepaRG_CYP2C8: Life Technologies and Expression Analysis (LTEA) Assay for CYP2C8 using HepaRG (AID 2283483). Summed up: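 HepaRG (human liver line), 48 h chemical exposure, 8-pt half-log series from 100 uM, 0.5% DMSO vehicle. Readout: CYP2C8 transcript by qRT-PCR, housekeeping-normalized. Bidirectional fit vs DMSO baseline.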

Read-out in assay [16]: CYP2C9 (gene 1559)
As to the kind of experiment: LTEA_HepaRG_CYP2C9: Life Technologies and Expression Analysis (LTEA) Assay for CYP2C9 using HepaRG (AID 2283484). In short, it runs like this: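 HepaRG, 48 h dosing, 8-pt half-log series, top 100 uM, 0.5% DMSO vehicle. Read-out: CYP2C9 transcript by TaqMan qRT-PCR, housekeeping-normalized (ACTB/GAPDH/POLR2A). Gain or loss fitted vs DMSO baseline.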

Read-out in assay [17]: CYP2E1 (gene 1571)
As to the kind of experiment: LTEA_HepaRG_CYP2E1: Life Technologies and Expression Analysis (LTEA) Assay for CYP2E1 using HepaRG (AID 2283485). In short, it runs like this:
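CYP2E1 transcript was measured by TaqMan qRT-PCR in human HepaRG cultures after 48 h chemical exposure (top 100 uM, half-log steps, 0.5% DMSO vehicle). Housekeeping-gene normalization; gain or loss fitted relative to DMSO baseline.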

Read-out in assay [18]: CYP4A11 (gene 1579)
The assay can be described thus: LTEA_HepaRG_CYP4A11: Life Technologies and Expression Analysis (LTEA) Assay for CYP4A11 using HepaRG (AID 2283486). In short, it runs like this: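 Readout is CYP4A11 transcript level by qRT-PCR, normalized to three housekeeping genes and fitted bidirectionally against 0.5% DMSO. Human HepaRG cells were treated 48 h, in duplicate, with an 8-point half-log series topping at 100 uM.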

Read-out in assay [19]: Cytochrome P450 3A4 (Homo sapiens) (UniProt P08684)
As to the kind of experiment: LTEA_HepaRG_CYP3A4: Life Technologies and Expression Analysis (LTEA) Assay for CYP3A4 using HepaRG (AID 2283487). Summed up:
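Differentiated HepaRG cells, plated 48 h, then dosed 48 h in serum-free induction medium with 0.5% DMSO, 8 half-log concentrations up to 100 uM, duplicate. CYP3A4 mRNA by qRT-PCR, normalized to ACTB/GAPDH/POLR2A; bidirectional fit versus DMSO.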

Read-out in assay [20]: DNA damage-inducible transcript 3 (DDIT3), DDIT3 (gene 1649)
The assay can be described thus: LTEA_HepaRG_DDIT3: Life Technologies and Expression Analysis (LTEA) Assay for DNA damage-inducible transcript 3 (DDIT3) using HepaRG (AID 2283488). Summed up:
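qRT-PCR readout (Fluidigm TaqMan), housekeeping-normalized to ACTB, GAPDH, POLR2A. HepaRG cells, 48 h exposure, 8-point half-log series from 100 uM in 0.5% DMSO, duplicates. Gain or loss of signal fitted against DMSO baseline.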

Sequence of Caspase-3 (Homo sapiens) (P42574 whole entry, looked up): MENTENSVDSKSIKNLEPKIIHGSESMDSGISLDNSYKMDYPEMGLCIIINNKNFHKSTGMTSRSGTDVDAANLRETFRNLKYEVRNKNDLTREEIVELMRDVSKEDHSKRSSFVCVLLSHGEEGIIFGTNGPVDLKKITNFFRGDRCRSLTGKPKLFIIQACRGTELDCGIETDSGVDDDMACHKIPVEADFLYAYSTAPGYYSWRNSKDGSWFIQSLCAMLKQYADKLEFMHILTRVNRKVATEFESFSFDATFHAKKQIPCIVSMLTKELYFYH
Sequence of Cytochrome P450 3A4 (Homo sapiens) (P08684 whole entry, looked up): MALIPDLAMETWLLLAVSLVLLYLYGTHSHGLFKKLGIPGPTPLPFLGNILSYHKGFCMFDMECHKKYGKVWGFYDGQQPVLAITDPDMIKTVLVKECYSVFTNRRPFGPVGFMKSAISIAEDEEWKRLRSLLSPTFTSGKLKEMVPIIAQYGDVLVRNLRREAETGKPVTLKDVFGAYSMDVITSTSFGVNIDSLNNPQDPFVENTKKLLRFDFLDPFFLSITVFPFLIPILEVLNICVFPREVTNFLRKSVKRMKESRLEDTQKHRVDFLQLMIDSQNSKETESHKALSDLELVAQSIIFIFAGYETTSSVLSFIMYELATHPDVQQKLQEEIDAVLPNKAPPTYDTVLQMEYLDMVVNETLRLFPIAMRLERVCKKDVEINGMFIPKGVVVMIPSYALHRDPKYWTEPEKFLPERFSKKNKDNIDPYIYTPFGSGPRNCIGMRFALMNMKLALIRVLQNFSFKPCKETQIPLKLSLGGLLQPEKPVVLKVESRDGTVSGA
Sequence of Cytochrome P450 2C19 (Homo sapiens) (P33261 whole entry, looked up): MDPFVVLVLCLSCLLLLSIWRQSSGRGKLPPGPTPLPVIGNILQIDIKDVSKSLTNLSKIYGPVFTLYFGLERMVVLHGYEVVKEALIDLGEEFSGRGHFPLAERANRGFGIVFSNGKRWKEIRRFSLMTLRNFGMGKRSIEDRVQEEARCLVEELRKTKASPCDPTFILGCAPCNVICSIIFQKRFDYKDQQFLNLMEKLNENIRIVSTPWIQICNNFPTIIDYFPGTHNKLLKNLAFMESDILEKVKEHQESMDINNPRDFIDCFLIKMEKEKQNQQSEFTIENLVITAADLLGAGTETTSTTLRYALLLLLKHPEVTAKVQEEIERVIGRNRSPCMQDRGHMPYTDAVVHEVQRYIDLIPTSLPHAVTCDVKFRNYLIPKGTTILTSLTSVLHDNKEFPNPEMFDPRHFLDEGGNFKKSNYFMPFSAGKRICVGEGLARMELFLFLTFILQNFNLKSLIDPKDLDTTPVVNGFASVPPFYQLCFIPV
Sequence of Apoptosis regulator Bcl-2 (Homo sapiens) (P10415 whole entry, looked up): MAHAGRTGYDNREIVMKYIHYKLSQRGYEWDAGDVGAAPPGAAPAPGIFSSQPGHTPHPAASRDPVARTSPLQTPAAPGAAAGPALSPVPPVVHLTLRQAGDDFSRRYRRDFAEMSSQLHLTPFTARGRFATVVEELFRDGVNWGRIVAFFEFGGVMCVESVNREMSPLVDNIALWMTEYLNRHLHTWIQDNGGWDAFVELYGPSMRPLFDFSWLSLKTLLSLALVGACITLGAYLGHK

For the compound `CC(=O)OC/C=C(\C)CCC=C(C)C`, the result in assay [1], in assay [2], in assay [3], in assay [4], in [5] and in assay [6] was inactive. Also, the outcome in assay [7], in assay [8], in [9], in assay [10], in assay [11] and in [12] was inactive. The call in [13], in [14], in assay [15], in assay [16], in [17] and in assay [18] was inactive. Moreover, the outcome in [19] and in [20] was inactive.

Regarding `CN1CCN(Cc2cc(-c3ccc4[nH]c(=O)oc4c3)co2)[C@@H](c2ccc(F)cc2)C1`, the compound was classed as inactive in assay [1], in assay [2], in assay [3], in [5], in [6] and in assay [7]. For the same compound, the outcome in assay [8], in assay [9], in assay [10], in [12], in assay [14] and in assay [15] was inactive. For the same compound, the compound was called inactive in assay [19] and in assay [20]. The AC50 in [4] is 90.1 µM (active); in assay [11] it was 65.7 µM (active); in [16], 88 µM (active); in assay [17] it was 50 µM (active); in assay [18], 78.5 µM (active).

For the compound `NCC1(Cc2noc(=O)[nH]2)CCCCC1`, the call in [1], in assay [2], in assay [3], in [4], in assay [5] and in assay [6] was inactive. Also, the compound was classed as inactive in [7], in assay [8], in assay [9], in assay [10], in assay [11] and in assay [14]. The result in [15], in [17], in [18], in assay [19] and in assay [20] was inactive.

On to `CC(=O)C(C)=CC1C(C)=CCCC1(C)C` (stereo unspecified), for which the compound was called inactive in [1], in assay [2], in [3], in assay [4], in assay [6] and in assay [7]. Also, the outcome in assay [8], in assay [9], in assay [10], in assay [11], in assay [12] and in [13] was inactive. Moreover, the call in [14], in assay [15], in [16], in assay [17], in assay [18] and in assay [19] was inactive. The compound was classed as inactive in [20].

Regarding `Cc1cccc(Nc2cc(Cl)nc(SCC(=O)O)n2)c1C`, the outcome in [1], in assay [2], in [3], in assay [4], in assay [5] and in [6] was inactive. The outcome in assay [7], in assay [9], in assay [10], in [11] and in assay [20] was inactive. The AC50 was 0.276 µM (active) in [8]; 50 µM (active) in assay [14]; 50 µM (active) in [15]; 22.3 µM (active) in [17]; 4.63 µM (active) in [18].

Regarding `CCCCCCCCCCCC(=O)OC`, the outcome in assay [1], in assay [2], in assay [3], in [4], in assay [5] and in [6] was inactive. Moreover, the outcome in [7], in assay [8], in assay [9], in assay [10], in assay [14] and in assay [15] was inactive. For the same compound, the compound was classed as inactive in assay [17], in assay [18], in assay [19] and in assay [20]. For the same compound, the AC50 in [11] is 66.9 µM (active).

On to `Cc1cccc([N+](=O)[O-])c1C`, for which the compound was called inactive in assay [1], in assay [2], in [3], in assay [4], in assay [5] and in assay [6]. The call in assay [7], in [8], in assay [9], in [10], in assay [11] and in assay [14] was inactive. Also, the call in assay [15], in [16], in assay [17], in assay [18], in [19] and in assay [20] was inactive.
